Laboratory results published in the supplement of paper PMC13380429.
A number with no mark means an inactive call.

Tested on: Vero E6 infected with SARS-CoV-2
Test: inhibition of SARS-CoV-2 cytopathic effect; higher = more antiviral protection, active = above 15
Details: 48 h

SMILES	inhibition of SARS-CoV-2 cytopathic effect (1 nM)	inhibition of SARS-CoV-2 cytopathic effect (8.33 nM)	inhibition of SARS-CoV-2 cytopathic effect (100 nM)	inhibition of SARS-CoV-2 cytopathic effect (833.33 nM)	inhibition of SARS-CoV-2 cytopathic effect (10000 nM)
O=C1Nc2ccccc2/C1=C1/Nc2ccccc2C1=O [indirubin]	-0.6%	-1.11%	-0.33%	1.04%	0.51%
O=C(O)/C=C1\CCCc2ccccc2[C@H]1O (racemic)	0.95%	1.44%	1.65%	1.72%	4.1%
O=[N+]([O-])c1c(Nc2cc(F)cc(Cl)c2)ccc2nonc12	1.7%	2.32%	1.45%	-0.1%	2.66%
CC1(C)[C@@H]2C[C@@H](O)[C@@](C)(O)[C@H]1C2 [2,3-cis/exo-pinanediol]	-0.96%	1.89%	2.23%	-0.64%	2.13%
CNC(=O)c1cc(Oc2ccc(NC(=O)Nc3ccc(Cl)c(C(F)(F)F)c3)cc2)ccn1 [sorafenib]	-0.83%	1.38%	2.59%	2.85%	16.4% (active)
c1ccc2c(CC3=NCCN3)cccc2c1 [naphazoline]	1.08%	0.66%	0.05%	2.24%	0.73%
C[C@]12C=CC(=O)C=C1CC[C@@H]1[C@@H]2[C@@H](O)C[C@@]2(C)[C@H]1CC[C@]2(O)C(=O)COP(=O)(O)O [prednisolone-sodium-phosphate]	-6.31%	-10%	-8.54%	-9.6%	-4.78%
